Here are results for six molecules from PubChem BioAssay AID651551 (Sanford-Burnham Center for Chemical Genomics, 2012).

Molecules are shown by their SMILES.

A short description of the assay: GAPDH versus PEG-3 reporter suppression – cell-based, luminescence, counter-screen for PEG-3 promoter inhibitor project, SAR follow-up (AID 651551). The note with it: HeLa PEG-Prom / GAPDH luciferase reporter, 6 or 24 h, run 2, 24 h; at 99 µM (top of the series).

As for `Cc1cc(NC(=O)c2ccccc2C(F)(F)F)n(-c2nc3ccccc3[nH]2)n1`, the inhibition % (higher = more inhibition) came to 95.1%.

The molecule `O=C(Nc1nc2ccccc2s1)c1nn(-c2ccccc2)c(=O)c2ccccc12` yielded an inhibition % (higher = more inhibition) of 60.8%.

For the molecule `O=C(Nc1nccs1)c1nn(-c2ccccc2)c(=O)c2ccccc12`, the inhibition % (higher = more inhibition) amounted to 56.2%.

Consider `Cc1nc(NC(=O)c2ccccc2)sc1-c1csc(Nc2ccccc2)n1`, for which the inhibition % (higher = more inhibition) was 87.7%.

As to `COc1ccc(-n2nc(C(=O)NCC(=O)Nc3cccc(OC)c3)c3ccccc3c2=O)cc1`, the inhibition % (higher = more inhibition) was 27.5%.

In turn, `O=C(Nc1nc(-c2ccccc2)cs1)c1nn(-c2ccccc2)c(=O)c2ccccc12` gave an inhibition % (higher = more inhibition) of 43.1%.
